CYP2C9 activ: CYP2C9 (human) activation | AID 1024 | 96,000 tested, 1.4% active | activation factor at 5 µM | P11712 | recombinant CYP2C9, luciferin-H conversion, luminescence; stronger effect = higher value; factor 1 = untreated enzyme, 0 = blocked;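 active means activation factor of 2 or more for CYP2C9 at a 5 µM dose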;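 further: 0 = sulfaphenazole-blocked wells and 1 = vehicle-only wells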
Target sequence (P11712 whole entry, looked up): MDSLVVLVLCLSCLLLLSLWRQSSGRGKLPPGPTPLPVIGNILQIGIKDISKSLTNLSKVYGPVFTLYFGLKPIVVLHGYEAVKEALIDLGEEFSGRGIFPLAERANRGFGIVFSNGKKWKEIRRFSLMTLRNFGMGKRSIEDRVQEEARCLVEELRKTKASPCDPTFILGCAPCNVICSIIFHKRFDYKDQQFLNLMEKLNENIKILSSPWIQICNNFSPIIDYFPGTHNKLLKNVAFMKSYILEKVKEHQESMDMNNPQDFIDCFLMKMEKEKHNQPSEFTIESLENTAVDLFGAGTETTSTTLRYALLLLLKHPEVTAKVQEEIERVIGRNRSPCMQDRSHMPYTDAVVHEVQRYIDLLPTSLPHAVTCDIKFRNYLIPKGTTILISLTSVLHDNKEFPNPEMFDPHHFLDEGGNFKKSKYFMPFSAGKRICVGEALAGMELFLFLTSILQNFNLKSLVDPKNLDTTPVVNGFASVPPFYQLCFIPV
CYP2C19 inh: inhibitors of human CYP2C19; CYP2C19 Supersomes, luciferin-H EGE luminescence, 30 min; inhibition, % at 5 µM; 96,000 tested, 21% active;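 active means CYP2C19 inhibition above a set limit at 5 µM in the primary screen, cut at about 50% in these data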;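 further: plate controls were negative control wells for no effect and 2.5 mM tranylcypromine positive control for full effect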
sEH activator: activators of human soluble epoxide hydrolase; P34913; purified human sEH enzymatic activity, activator screen; activation, % at 2 µM; 91,000 tested, 0.04% active; in the data active means activation above about 37%
sEH inh: blocks human soluble epoxide hydrolase activity; 91,000 tested, 0.34% active; inhibition, % at 2 µM; recombinant human sEH enzymatic activity assay; in the data active means inhibition above about 80%
CYP2C19 act: activators of human cytochrome P450 2C19; 96,000 tested, under 10 active; recombinant CYP2C19, luciferin-H EGE luminescence; stronger effect = higher value; 0 = fully inhibited enzyme, 1 = untreated enzyme; P33261; activation factor at 5 µM;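 active means activation factor of at least 2 at 5 µM in the primary screen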;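 further: 0 = wells with 2.5 mM tranylcypromine and 1 = vehicle-only wells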
CYP2C9 inh: human CYP2C9 inhibition; 96,000 tested, 20% active; P11712; CYP2C9 Supersomes, luciferin-H conversion, luminescence; inhibition, % at 5 µM;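 active means blocking of liver enzyme CYP2C9 beyond about 50% at 5 µM, limit read from the data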
* = called active by the depositor; x = no result given. Sampled rows, rich in hits. Any-hit rate of the full collection: about 27%.

SMILES	CYP2C9 activ	CYP2C19 inh	sEH activator	sEH inh	CYP2C19 act	CYP2C9 inh
Cc1ccccc1CN1CCN(CC(=O)NCc2ccccc2)C1=O	0.7	12	-8	5	0.9	30
COc1ccc(OCC(=O)Nc2ccccc2OC)cc1	1	63*	x	x	0.4	2
COc1cccc(CN2C(=O)N(C(C)C)C(N(O)C(=O)NC(C)C)C2(C)C)c1OC (centres undefined)	0.9	-1	-7	10	1	11
COc1ccc(-n2c(SCC(=O)NCC3CCCO3)nc3ccccc32)cc1 (centres undefined)	0.1	93*	-2	0	0.1	90*
O=S(=O)(c1cccs1)n1nnc2ccccc21	1.9	5	5	-6	0.9	-87
CN(C1CCS(=O)(=O)C1)S(=O)(=O)c1ccc(N2CCCC2=O)cc1 (centres undefined)	0.8	-2	20	-17	1	17
CCOC(=O)c1cc(OC(=O)c2cccnc2)n(-c2ccccc2)n1	0.9	6	-7	5	0.9	14
CC(CN1CCCCC1)OC(=O)C1c2ccccc2Oc2ccccc21 (centres undefined)	1.2	72*	-12	9	0.3	-17
COCc1c(C(=O)OCC(=O)N2c3ccccc3CC2C)oc2ccccc12 (centres undefined)	1.1	53*	7	-7	0.5	-8
COCCNC(=O)C(=O)N/N=C/c1ccccc1C(F)(F)F	x	x	-6	8	x	x
O=C(OCC#CCSc1nc2ccccc2o1)c1ccco1	0.4	74*	2	-1	0.3	57*
CS(=O)(=O)N(CC(=O)NCCc1ccccc1)C1CCCCC1	1	24	0	-1	0.8	4
CCOC(=O)C(C)Sc1nc2c(c(=O)[nH]c(=O)n2C)n1CCc1ccccc1 (centres undefined)	0.5	40	21	-22	0.6	52*
Cc1csc(NC(=O)CSc2nnc(-c3ccoc3C)n2CCc2ccccc2)n1	0.4	47	-14	16	0.5	57*
CN(C)S(=O)(=O)c1ccc(S(=O)(=O)Nc2ccc3c(c2)oc2ccccc23)cc1	0.7	-18	11	-13	1.2	28
O=C1CC(SC(=Nc2ccccc2)Nc2ccccc2)C(=O)N1c1cccc2ccccc12 (centres undefined)	0.8	10	-5	8	0.9	17
O=C(CN1C(=O)NC2(CCCCCCC2)C1=O)NC(=O)NCc1ccco1	0.9	9	13	-14	0.9	9
CCCc1nc2ccc(NC(=O)NCCC(=O)OCC)cc2c(=O)n1Cc1ccc(Cl)cc1	x	x	-13	13	x	x
CCc1ccc(NC(=O)c2ccccc2NC(=O)C2CCCO2)cc1 (centres undefined)	0.4	21	-2	5	0.8	59*
CC1CC(C)CN(S(=O)(=O)c2cccc3cccnc23)C1 (centres undefined)	2.5*	68*	4	1	0.3	-155
Cc1nn(C(=O)N2CCCCC2)c(C)c1CN1C(=O)c2ccccc2C1=O	0.4	69*	-2	0	0.3	61*
Cc1ccc(CNc2oc(-c3ccco3)nc2S(=O)(=O)c2ccccc2)cc1	x	x	-6	9	x	x
CCOC(=O)C1=NN(c2ccccc2C)C2=NC(C)=C(C(=O)OC)C(c3cccs3)N12 (centres undefined)	x	x	-4	7	x	x
Cc1cc(C)c2nc(C(F)(F)F)nc(NCCCN3CCOCC3)c2c1	0.7	34	15	-15	0.7	32
COc1ccc(N/C=C/C(=O)c2ccc(C)cc2)c([N+](=O)[O-])c1	x	x	-4	5	x	x
SMILES	CYP2C9 activ	CYP2C19 inh	sEH activator	sEH inh	CYP2C19 act	CYP2C9 inh
O=C(/C=C/c1ccco1)NC(=S)Nc1cccc(-c2nc3ccccc3o2)c1	0.6	13	-3	6	0.9	39
CCN(CC)c1ccc(C(=O)OCc2cc(=O)oc3cc(O)ccc23)cc1	2*	94*	-3	4	0.1	-100
CCC(C)(C)n1nnnc1CN1CCN(C(c2ccccc2)c2ccccc2)CC1	x	x	-2	8	x	x
COC(=O)CSc1nc2c(c(=O)n(C)c(=O)n2C)n1CCCc1ccccc1	0.1	67*	x	x	0.3	85*
O=C(NCc1cccs1)c1nc2c(nnn2Cc2ccc(F)cc2)c(=O)[nH]1	x	x	-21	24	x	x
CC(=O)CC(c1ccc([N+](=O)[O-])cc1)c1c(O)c2ccccc2oc1=O (centres undefined)	0.2	15	9	-6	0.8	76*
COCCN(CCOC)C(=O)c1c[nH]c2ccc(S(=O)(=O)N(C)c3ccc(F)cc3)cc2c1=O	0.8	-6	3	-5	1.1	18
O=C(Cn1cnc2c(nnn2-c2cccc(Cl)c2)c1=O)N1CCCC1	1.7	10	8	-8	0.9	-67
COc1ccc(C)cc1NC(=O)C(CCS(C)(=O)=O)NC(C)=O (centres undefined)	1	-3	x	x	1	0
COc1ccc(OC2C(=O)N(c3ccc(F)cc3)C2c2ccc(OC)c(OC)c2)cc1 (centres undefined)	0.9	3	-1	4	1	7
CC(=O)N(CCC1(C(C)C)CCOC(C)(C)C1)Cc1ccco1 (centres undefined)	1.2	-6	3	-2	1.1	-19
CCOc1ccc(OCC)c(S(=O)(=O)NCc2cccnc2)c1	x	x	3	-5	x	x
CCOC(=O)CSc1nc2cc(C)ccc2cc1C#N	1.1	-9	2	0	1.1	-5
CC(C)(C)C(=O)NC1CCN(S(=O)(=O)c2cccc(C(F)(F)F)c2)CC1	1.2	81*	x	x	0.2	-19
CC(C)NC(=O)CN(Cc1ccccc1)S(=O)(=O)c1ccccc1	0.6	40	x	x	0.6	44
Clc1ccc(CNC2CCCC2)cc1	0.8	78*	7	-7	0.2	19
O=C(N/N=C1\CCCc2ccccc21)c1ccc([N+](=O)[O-])cc1Cl	1.3	11	-4	6	0.9	-30
Cc1ccc(S(=O)(=O)N(C)c2ccc(NS(C)(=O)=O)cc2)cc1	2*	66*	7	-9	0.3	-100
c1nc(N2CCN(Cc3ccc4c(c3)OCO4)CC2)c2[nH]cnc2n1	1.1	-3	x	x	1	-7
Cn1c(CSc2ccccc2)c(C#N)c2ccccc21	1.3	75*	8	-8	0.2	-26
CC(C)c1ccc(SCc2noc(C(=O)NCC3CCCO3)c2C(=O)O)cc1 (centres undefined)	0.4	21	9	-3	0.8	61*
CCOc1ccccc1-n1c(SCC(=O)NC(C)(C)C)nnc1-c1ccoc1C	0.6	40	18	-18	0.6	36
O=S1(=O)Nc2c(ccc3cccnc23)-c2ccccc21	0.4	4	x	x	1	65*
O=C(O)CN1C(=O)CC(Cc2ccc(Cl)cc2)C1=O (centres undefined)	0.9	0	12	-10	1	7
